# Laboratory results published in PMC5540273 (PLoS ONE, 2017).
# Tested on: ROCK1
# Conditions: concentration: 1 μM, replicates: in singlicate; n = 1
# 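Note: KINOMEscan kinase panel screen.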
row,Compound,%Inh
1,Nc1n[nH]c2cnc(-c3ccccc3)cc12 [SB-642124],40%
2,Cc1ccc(S(=O)(=O)Nc2ccc(Nc3nccc(Nc4cccc5[nH]ncc45)n3)cc2)cc1 [GSK581271],0%
3,c1ccc(-c2n[nH]cc2Nc2ccnc3ccccc23)nc1 [GW694077],98.2%
4,COc1ccc(Nc2nccc(NCCNC(=O)c3cc4ccccc4s3)n2)cc1 [GSK1379896],13%
5,Cc1ccc(F)c(C(=O)Nc2cccc(-c3nn4ccccc4c3-c3ccnc(Nc4cccc(F)c4)n3)c2)c1F [GSK361061],0%
6,CC(C)(C)c1ccc2nccc(Nc3cccc(O)c3)c2c1 [GW856795],55%
7,COc1cc(Nc2ncc3c(C)nc(-c4cc5ccccc5[nH]4)n3n2)cc(OC)c1OC [GW869516],0%
8,COC(=O)Nc1nc2ccc(Oc3ccc(NC(=O)Nc4cc(C(F)(F)F)ccc4F)cc3)cc2n1C.Cl [GW692089],34%
9,CCCCc1nn2ncccc2c1-c1ccnc(Nc2ccc(N3CCN(C)CC3)cc2)n1 [GW684941],32%
10,O=C(O)C(F)(F)F.O=C(O)C(F)(F)F.O=c1[nH]ccc2nc(N[C@@H]3CCCNC3)nc(Nc3ccc(S(=O)(=O)N4CCOCC4)cc3)c12 [GSK2177277],99.6%
11,Cl.Cl.NCC(C(=O)Nc1cc(Br)c(-c2ccnc3[nH]ccc23)s1)c1ccccc1 (centres unmarked) [GSK1269851],99.1%
12,COc1ccc(-c2coc3ccc(-c4nnc(SCc5ccc(OC)c(C(F)(F)F)c5)o4)cc23)cc1,0%
13,COc1cccc(-c2ccc3c(NC(=O)C4CC4)n[nH]c3n2)c1 [SB-710903],38%
14,Oc1cc(Nc2ccnc3cc(I)ccc23)ccc1F [GW552771],30%
15,COc1cc2c(cc1OCCN1CCNCC1)ncc1c3ccc(C#N)cc3[nH]c21,99.2%
16,CCS(=O)(=O)c1ccc(OC)c(Nc2nccc(-c3c(-c4cccc(NC(=O)c5c(F)cccc5F)c4)nn4ncccc34)n2)c1 [GSK326180],2%
17,Cc1cccc(Nc2nc(N[C@H]3CCNC3)ncc2C(N)=O)c1.Cl [GSK2197149],67%

# Tested on: ROCK2
# Conditions: concentration: 1 μM, replicates: in singlicate; n = 1
row,Compound,%Inh
1,COc1cc(Nc2nccc(N3CCC(NC(=O)Nc4cccc(C(C)=O)c4)C3)n2)cc(OC)c1OC (centres unmarked) [GSK1379753],7%
2,COc1cc(Nc2nccc(-c3c(-c4cccc(NC(=O)c5c(F)cccc5F)c4)nn4ncccc34)n2)cc(OC)c1OC [GSK327238],14%
3,O=C(Nc1n[nH]c2nc(-c3ccc(O)cc3)ccc12)C1CC1 [SB-710363],0%
4,O=c1[nH]cc(-c2ccc(N3CCOCC3)cc2)c2sc(-c3cn[nH]c3)cc12 [GSK2276055],0%
5,O=C(Nc1cccc(-c2nn3ccccc3c2-c2ccnc(Nc3cccc(F)c3)n2)c1)c1c(F)ccc(F)c1Cl [GSK357952],18%
6,CC(C)c1nc(-c2cccc(NS(=O)(=O)c3c(F)cccc3F)c2F)c(-c2ccnc(Nc3ccc(N4CCOCC4)nc3)n2)s1 [GSK2008607],0%
7,CC(=O)N1CCN(c2ccc(Nc3nccc(-c4sc(C(C)C)nc4-c4cccc(NS(=O)(=O)c5cccc(Cl)c5)c4)n3)cn2)CC1 [GSK1660437],18%
8,O=C(Nc1cccc(-c2nn3ncccc3c2-c2ccnc(Nc3ccccc3)n2)c1)c1c(F)cccc1F [GSK198271],0%
9,Cl.c1ccc(-c2ccc3c(Nc4ccc5[nH]ncc5c4)ccnc3c2)nc1 [GW440137],35%
10,Cn1cc(-c2[nH]c3cc(NC(=O)[C@H](N)C4CCCCC4)cc4c3c2C=NNC4=O)cn1,91.8%
11,CNC(=O)c1ccccc1Nc1nc(Nc2ccc(N3CCOCC3)cc2)ncc1Cl.Cl [GSK1576028],37%
12,c1ccc(-c2cnc3nccnn23)cc1 [AH20685],0%
13,CN(C)S(=O)(=O)c1cc(-c2ccc3nccc(-c4cccc(S(N)(=O)=O)c4)c3c2)cnc1N [GSK1669921],0%
14,COc1cccc(NC(=O)NC2CCN(c3ccnc(Nc4cc(OC)c(OC)c(OC)c4)n3)C2)c1 (centres unmarked) [GSK1379763],9%
15,C[C@@H](Oc1cc(-n2cnc3cc(-c4ccnc(NCCS(C)(=O)=O)c4)ccc32)sc1C(N)=O)c1ccccc1Cl [GSK907232],0%
16,Fc1ccc(-c2ncn(C3CCNCC3)c2-c2ccnc(Oc3ccc(-c4ccccc4)cc3)n2)cc1 [SB-245391],7%
17,COc1cccc(C(=O)Nc2cccc(Oc3ccc4nc(NC(=O)C5CC5)cn4n3)c2)c1,0%
18,Nc1ncc(-c2cccnc2)c2scc(-c3ccc4c(c3)CCN4C(=O)Cc3ccccc3)c12 [GSK683281],6%

row,Compound,%Inh
1,Cc1occc1-c1ncc(OC[C@@H](N)Cc2c[nH]c3ccccc23)cc1-c1ccc2[nH]nc(C)c2c1.O=C(O)C(F)(F)F [GSK682037],79%
2,Nc1n[nH]c2cnc(-c3ccccc3)cc12 [SB-642124],18%
3,Cc1ccc(S(=O)(=O)Nc2ccc(Nc3nccc(Nc4cccc5[nH]ncc45)n3)cc2)cc1 [GSK581271],8%
4,c1ccc(-c2n[nH]cc2Nc2ccnc3ccccc23)nc1 [GW694077],97.8%
5,COc1ccc(Nc2nccc(NCCNC(=O)c3cc4ccccc4s3)n2)cc1 [GSK1379896],28%
6,Cc1ccc(F)c(C(=O)Nc2cccc(-c3nn4ccccc4c3-c3ccnc(Nc4cccc(F)c4)n3)c2)c1F [GSK361061],3%
7,CC(C)(C)c1ccc2nccc(Nc3cccc(O)c3)c2c1 [GW856795],30%
8,COc1cc(Nc2ncc3c(C)nc(-c4cc5ccccc5[nH]4)n3n2)cc(OC)c1OC [GW869516],0%
9,COC(=O)Nc1nc2ccc(Oc3ccc(NC(=O)Nc4cc(C(F)(F)F)ccc4F)cc3)cc2n1C.Cl [GW692089],39%
10,CCCCc1nn2ncccc2c1-c1ccnc(Nc2ccc(N3CCN(C)CC3)cc2)n1 [GW684941],30%
11,O=C(O)C(F)(F)F.O=C(O)C(F)(F)F.O=c1[nH]ccc2nc(N[C@@H]3CCCNC3)nc(Nc3ccc(S(=O)(=O)N4CCOCC4)cc3)c12 [GSK2177277],92.8%
12,Cl.Cl.NCC(C(=O)Nc1cc(Br)c(-c2ccnc3[nH]ccc23)s1)c1ccccc1 (centres unmarked) [GSK1269851],91.8%
13,COc1ccc(-c2coc3ccc(-c4nnc(SCc5ccc(OC)c(C(F)(F)F)c5)o4)cc23)cc1,23%
14,COc1cccc(-c2ccc3c(NC(=O)C4CC4)n[nH]c3n2)c1 [SB-710903],49%
15,Oc1cc(Nc2ccnc3cc(I)ccc23)ccc1F [GW552771],27%
16,COc1cc2c(cc1OCCN1CCNCC1)ncc1c3ccc(C#N)cc3[nH]c21,99.7%
17,CCS(=O)(=O)c1ccc(OC)c(Nc2nccc(-c3c(-c4cccc(NC(=O)c5c(F)cccc5F)c4)nn4ncccc34)n2)c1 [GSK326180],18%
18,Cc1cccc(Nc2nc(N[C@H]3CCNC3)ncc2C(N)=O)c1.Cl [GSK2197149],45%
